SW480 rereplic: DNA re-replication induction in SW480 cells; SW480 DNA re-replication, Hoechst DNA content imaging, 48 h; Potency, µM (titrated, usually from 46.1 µM), for the others: top-dose re-replication activation, actives largely listed as activators; hit rate 1.8% among 340,000; AID 624297; note: potency is the fitted concentration of half-maximal effect; % of control where 0% means no effect; nearly all actives have a fitted effect of over 55% in size
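Readout is total intensity of Hoechst-stained nuclei, excited at 405 nm and collected at 500-530 nm. Compound treatment lasted 48 hr at 37 C in 5% CO2 before staining.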
VP16 counter: counter-screen for ROR gamma inhibitors: Gal4-VP16 reporter; Potency, µM (doses to about 53.6 µM), inactives show at the highest dose activity, negative = inhibition, usual class: inhibitors; AID 2546; Drosophila S2 Gal4-VP16 UAS-luciferase, luminescence, 20 h; hit rate 3.5% among 310,000;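 note: Gal4-VP16 expression switched on by copper sulfate through the metallothionein promoter; potency is the fitted concentration of half-maximal effect; % is set by controls: 0 for no effect and ±100 for the full control effect; nearly all actives have a fitted effect of over 50% in size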
RORgamma inh: inhibitors of mouse ROR gamma transcriptional activity | P51450 | Drosophila S2 Gal4-RORgamma UAS-luciferase reporter, 20 h | Potency, µM (titrated, usually from 53.6 µM), for inactives: top-dose activity change, negative = inhibition, most hits filed as inhibitors | hit rate 5.4% among 310,000 | AID 2551; note: potency is the fitted concentration of half-maximal effect; % is set by controls: 0 for no effect and ±100 for the full control effect; nearly all actives have a fitted effect of over 60% in size
Target sequence (P51450 whole entry, looked up, the tested form may be a part): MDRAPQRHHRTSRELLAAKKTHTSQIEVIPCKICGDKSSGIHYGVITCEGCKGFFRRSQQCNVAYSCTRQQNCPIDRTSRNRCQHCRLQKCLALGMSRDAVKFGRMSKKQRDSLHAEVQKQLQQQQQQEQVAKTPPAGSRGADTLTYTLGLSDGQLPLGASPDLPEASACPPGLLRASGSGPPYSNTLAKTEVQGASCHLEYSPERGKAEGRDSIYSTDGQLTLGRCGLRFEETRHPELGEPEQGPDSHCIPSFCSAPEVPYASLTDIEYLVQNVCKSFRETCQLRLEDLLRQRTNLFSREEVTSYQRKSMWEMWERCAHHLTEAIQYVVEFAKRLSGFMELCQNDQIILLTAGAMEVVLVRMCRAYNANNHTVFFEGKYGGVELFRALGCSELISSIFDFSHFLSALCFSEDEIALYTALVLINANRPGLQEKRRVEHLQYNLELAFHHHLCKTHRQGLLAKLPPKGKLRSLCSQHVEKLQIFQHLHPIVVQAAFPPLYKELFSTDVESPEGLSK
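Luminescence from a UAS-regulated Photinus luciferase reporter in stably transfected Drosophila Schneider cells is measured; decreased signal marks ROR gamma inhibition. Fusion expression is induced by 700 uM copper sulfate for 20 hr.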
IL-1B inflam inh: inhibitors of inflammasome signaling (IL-1 beta secretion); THP-1 LPS/ATP IL-1B secretion, AlphaLISA, 16 h; active compounds read low; activity change, % at 57.5 µM; AID 743279; hit rate 4.7% among 360,000; in the data active = activity change below about -50%; inconclusive = mostly about -30% to -49%; note: % is set by controls: 0 for no effect and ±100 for the full control effect
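Secreted IL-1B measured by AlphaLISA bead assay after 16 h compound exposure of THP-1 cells; compounds (final up to 57.5 uM) added 1 h before LPS (250 ng/mL) and ATP (1.25 mM) stimulation; lower signal means less secretion.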
MCF10A rereplic: induces DNA re-replication in MCF 10a normal breast cells; Potency, µM (highest dose often 46.1 µM), for inactives: at the top dose activity, positive = re-replication, hits mostly activators; MCF 10A DNA re-replication, Hoechst nuclear intensity, 48 h; hit rate 2.9% among 350,000; AID 624296; note: potency is the fitted concentration of half-maximal effect; % of control where 0% means no effect; nearly all actives have a fitted effect of over 50% in size
Numbers without * were called inactive; i = inactive; ? = inconclusive; / = no result given; ! = a repeat was not active; [ ] = dose if it differs, or a comment. An excerpt weighted towards active compounds, which were near 11% of everything screened. Unless noted, calls come from the whole dose curve; as a rule, active = well fitted curve in the direction sought with a large enough effect; inconclusive = small, poorly fitted or top-dose-only effect, or another doubt; inactive = no such curve, though single readings can be large; an effect the other way counts as inactive or inconclusive.

SMILES	SW480 rereplic	VP16 counter	RORgamma inh	IL-1B inflam inh	MCF10A rereplic
CCCSc1cc(N2CCCC2)nc(-c2ccccc2)n1	-4%	2%	-3%	36	18%
CC(=O)Nc1cc(-c2cccc(F)c2)cn2c(-c3ccccc3)cnc12	/	/	/	-8	/
CCN(CC)CCOc1ccc(/C(=C(/Cl)c2ccccc2)c2ccccc2)cc1	-6%	?	?	?	4.1µM*!
Cc1noc(C)c1-c1ccc2ncnc(NCc3ccccc3)c2c1	/	-10%	2.8µM*	/	/
O=C(OCC(=O)c1ccc(Cl)cc1Cl)c1cnccn1	8%	5%	6%	-8	7%
Cc1cccc(-n2c(-c3ccncc3)n[nH]c2=S)c1	-11%	-21%	?	12	-4%
CN(C)c1ccc(-c2ccncc2)cc1	/	14%	-17%	/	/
CCCC(=O)NC(=S)Nc1cccc(Cl)c1N1CCCCC1	15%	1µM*	0.63µM*	64	?
Cc1cc(/C=C2\SC(=Nc3ccc(F)cc3)NC2=O)c(C)n1-c1ccc(S(N)(=O)=O)cc1	8.2µM*	?	-24%	-8	1.6µM*
O=c1ccn(C2OC(COP(=O)(O)OC3C(CO)OC(n4ccc(=O)[nH]c4=O)C3O)C(O)C2O)c(=O)[nH]1 (configuration not stated)	-1%	0%	6%	/	4%
COc1ccc(CCC(=O)Nc2ccc(C)c(S(=O)(=O)N(C)C)c2)cc1OC	-1%	-9%	45%	18	19%
CCCN(CCC)C(=S)NC(=O)c1ccc(-c2ccccc2)cc1	?	0.13µM*	0.5µM*	9	21%
CCOc1cc(NC(=S)Nc2cccc(OC)c2)c(OCC)cc1NC(=O)C1CC1	-5%	?	7.1µM*	7	?
CC1CC(C)CN(C(=O)c2cc(-c3ccccn3)nc3ccccc23)C1 (configuration not stated)	10%	1%	7%	12	8%
Clc1nc(-c2cccnc2)nc2scc(-c3ccccc3)c12	12µM*	9%	?	-2	16µM*
COc1ccccc1N(Cc1ccccc1)S(=O)(=O)c1cccc(C(=O)O)c1	-5%	-9%	23%	23	3%
CN(C)CCN1C(=O)c2ccccc2N(C)c2ccccc21	-3%	-15%	-16%[10 µM]	/	-4%
Cc1oc(-c2ccc(-c3ccccc3)cc2)nc1CN(CCO)C(C)C	3%	?	7.9µM*	-82*	?
O=C(Cc1cccc(NC(=O)C2CCCN(C(=O)CCc3ccccc3)C2)c1)Nc1ccc(C(=O)N2CCCCC2)cc1 (configuration not stated)	21%	/	/	-108*	-32%
COc1ccc(-c2csc(N(CCCN(C)C)C(=O)c3ccc(F)cc3)n2)cc1	1%	0%	18%	-21	0%
O=S1(=O)N[C@H](Cc2ccccc2)COc2cc(N3CCC[C@@H]3CO)ccc21	/	/	/	50	/
CC(C)=N/N=C1/NC(=O)C(CC(=O)Nc2cc(Cl)ccc2C)S1 (configuration not stated)	-3%	?	11µM*	8	15%
Cc1cccnc1C(NC(=O)C1CCN(Cc2ccc(Oc3ccccc3)cc2)CC1)c1ccc(F)cc1 (configuration not stated)	/	/	/	-67*	/
Cc1cccc(/C=N/NC(=O)c2cccc([N+](=O)[O-])c2)n1	?	2%	-15%	-10	9%
O=C(OCc1cn([C@H]2C[C@H](c3ccc(Cl)cc3)N(C(=O)c3cccs3)C[C@@H]2O)nn1)c1ccccc1	/	/	/	11	/
SMILES	SW480 rereplic	VP16 counter	RORgamma inh	IL-1B inflam inh	MCF10A rereplic
COc1ccc(OCc2cc(C(=O)NCCc3ccccc3)no2)c(Cl)c1	21µM*	-7%	9%	0	18µM*
Clc1ccc(-c2ccc(CNCC3CCCO3)o2)cc1 (configuration not stated)	0%	4%	14%	-77*	20%
Cc1ccc(-c2cc(C(=O)Nc3nccs3)c3ccccc3n2)c(C)c1	5%	6.3µM*	4.5µM*	3	?
Cc1c(/C=C/C(=O)c2ccc(C(C)C)cc2)cnn1C	?	?	28%	-73*	?
Cc1cnc(C(=O)Nc2nnc(C)s2)cn1	-3%	11%	?	-6	3%
Cc1ccc2c(c1)N(CC(=O)NCCCN1CCN(C)CC1)C(=O)CO2	6%	1%	0%	-5	-1%
COc1ccccc1C=NNC(=O)c1ccncc1	2%	/	/	16	-1%
CCc1ccc(-n2c(Cc3ccccc3)n[nH]c2=S)cc1	-8%	?	2µM*	9	-3%
CN(C)CCNc1nc2sc3c(c2c(=O)n1CCc1ccccc1)CCCCC3	18µM*	-5%	-2%	-75*	?

Assay outcomes from PubChem.
